Assay outcomes as filed in PubChem BioAssay.
Hits are enriched below; roughly 3.4% of the tested compounds scored in any of these assays.
PLC-gamma1 inh = inhibitors of human phospholipase C gamma1 | 370,000 compounds, 0.84% hits | P19174 | inhibition, % at 12.2 µM | purified PLC-gamma1, fluorogenic substrate, fluorescence; in the data active = inhibition above about 9.5%
PLC-beta3 inh = blocks human PLC-beta3 enzyme activity; Q01970; Purified PLC-beta3, fluorogenic substrate, fluorescence; inhibition, % at 12.2 µM; 370,000 compounds, 0.18% hits; AID 720704; in the data active = inhibition above about 11%
ADAM17 inh = ADAM17 inhibition, QFRET primary screen. 370,000 compounds, 0.83% hits. recombinant ADAM17, EDANS/DABCYL FRET peptide cleavage. inhibition, % at 6.95 µM. P78536;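 active = inhibition above the mean of compounds lying between control limits plus 3 SD, set per campaign, cut at about 8.5% in these data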
ADAM10 inh = ADAM10 inhibition, QFRET primary screen | 370,000 compounds, 0.62% hits | inhibition, % at 7 µM | recombinant ADAM10, EDANS/DABCYL FRET peptide cleavage, 3 h | O14672;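 active = inhibition above a per-campaign cutoff equal to the mean of compounds falling between control-based bounds plus 3 SD, cut at about 20% in these data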
HGIII-sPLA2 inh = Inhibits HGIII-sPLA2 liposome hydrolysis, primary screen | Q9NZ20 | QFRET BODIPY PC-A2 liposome hydrolysis, fluorescence | inhibition, % at 12.2 µM | 370,000 compounds, 0.56% hits;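 active = inhibition above mean plus 3 SD of compounds lying within the high and low control bounds, cut at about 19% in these data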
Target sequence (Q9NZ20 whole entry, looked up): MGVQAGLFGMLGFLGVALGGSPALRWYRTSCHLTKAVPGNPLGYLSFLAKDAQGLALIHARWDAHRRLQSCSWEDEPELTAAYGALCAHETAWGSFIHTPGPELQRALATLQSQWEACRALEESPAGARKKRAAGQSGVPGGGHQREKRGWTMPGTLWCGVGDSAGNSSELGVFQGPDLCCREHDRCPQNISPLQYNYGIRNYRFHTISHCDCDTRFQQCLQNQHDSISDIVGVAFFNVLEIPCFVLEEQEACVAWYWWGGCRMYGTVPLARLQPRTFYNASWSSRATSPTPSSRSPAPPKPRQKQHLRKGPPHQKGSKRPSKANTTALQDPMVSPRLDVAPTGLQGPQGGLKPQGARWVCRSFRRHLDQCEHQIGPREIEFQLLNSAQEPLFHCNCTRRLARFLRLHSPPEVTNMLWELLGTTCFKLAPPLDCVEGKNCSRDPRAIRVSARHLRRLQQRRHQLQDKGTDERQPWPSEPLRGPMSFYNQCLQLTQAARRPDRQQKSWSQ
KLK7 zymogen act = proKLK7 (human) activation, primary screen; P49862; purified proKLK7, EDANS-DABCYL substrate fluorescence; 100% is mature enzyme control, 0% vehicle; activation, % at 7 µM; 370,000 compounds, 0.9% hits;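 active = activation above the mean of all tested compounds plus 3 SD, computed per campaign excluding outliers beyond control limits, cut at about 13% in these data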
proKLK7 act conf = confirmation of human kallikrein-7 zymogen activators; purified proKLK7, EDANS-DABCYL substrate fluorescence; scaled: vehicle 0, mature enzyme 100; activation, % at 7 µM; shares compounds with KLK7 zymogen act; 3,200 compounds, 68% hits;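 active = activation, as change over the incubation, above the mean of all tested compounds plus 3 SD, cut at about 13% in these data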
EDANS interfere = optically interferes with EDANS-DABCYL signal, flagging KLK7 hits; shares compounds with KLK7 zymogen act; EDANS-DABCYL substrate fluorescence interference, no enzyme, 4 h; solvent 0%, active enzyme control 100%; 3,200 compounds, 80% hits; AID 686952; activation, % at 7 µM;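 active = activation above the all-compound mean plus 3 SD, ignoring values outside control-based bounds, cut at about 4.8% in these data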;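 also: value is the 4 h activation minus the activation read at time zero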
Hits are given with their value; i = inactive; nt = no result shown.

SMILES	PLC-gamma1 inh	PLC-beta3 inh	ADAM17 inh	ADAM10 inh	HGIII-sPLA2 inh	KLK7 zymogen act	proKLK7 act conf	EDANS interfere
CCCc1cc(=O)oc2cc(C)cc(OCC(=O)O)c12	i	i	i	i	i	19	36	34
Cc1ccc2nc3c(cc(C(=O)NCCCn4ccnc4)n3C)c(=O)n2c1	i	i	i	i	i	66.7	62.2	79.4
CC(=O)Nc1ccc(S(=O)(=O)NCc2cn3c(C)csc3n2)cc1	i	i	i	i	i	i	nt	nt
CN1CCCCC(NC(=O)c2cccc([N+](=O)[O-])c2)C1=O (stereo not given)	i	i	i	i	i	i	nt	nt
Cc1cccc(C(=O)Nc2ccccc2C(=O)OCC(=O)Nc2ccc(C#N)cc2)c1	i	i	i	i	i	17.3	i	i
CN(C)S(=O)(=O)c1cccc(-c2cn3cccnc3n2)c1	i	i	i	i	i	38.9	56.9	61.7
Cc1c(NC(=S)N/N=C/C=C/c2ccccc2)c(=O)n(-c2ccccc2)n1C	i	i	i	i	i	i	nt	nt
COc1ccccc1N1CCN(S(=O)(=O)c2ccc3c(c2)CCC(=O)N3)CC1	i	i	i	i	i	i	nt	nt
O=C(NCc1ccccc1Cl)C1CCC(CNS(=O)(=O)c2cccc3cccnc23)CC1 (stereo not given)	i	i	i	i	i	i	nt	nt
CCc1cc(=O)oc2c(C)c(O)c(CN(C)C)cc12	i	i	i	i	i	64.8	57.8	67.0
CC(=O)Nc1ccc(C(=O)Nc2ccc(S(=O)(=O)N3CCCC3)cc2)cc1	i	i	i	i	i	i	nt	nt
COc1ccc(COc2cc(-c3cccc(OC)c3)nc3ccc(NC(C)=O)cc23)cc1	i	i	i	i	i	18	i	i
CNC(=O)COc1ccccc1C(=O)Nc1ccc2c(c1)oc1ccccc12	i	i	i	i	i	55	i	i
O=C(NNS(=O)(=O)c1ccccc1[N+](=O)[O-])c1cc2ccccc2cc1O	i	i	i	i	i	14	22	20
OCc1ccccc1-c1nc(NCC2CC2)nc2ccsc12	i	i	i	i	i	15	i	6.9
COc1ccc2ccccc2c1C=NNC(=O)c1cc(-c2ccc(C)cc2)n[nH]1	i	i	i	i	i	41	i	i
Cc1cc(C)c2c(N)c(C(=O)Nc3ncc(C)s3)sc2n1	i	i	i	i	i	33.0	i	i
N=c1c(C(=O)NCc2ccccc2)cc2c(=O)n3ccccc3nc2n1CCCN1CCOCC1	i	i	i	i	i	13	i	i
CC(C)=CCn1c2ccc(NC(=S)NC3CC3)cc2c(=O)n1C	i	i	i	i	i	18	14	14
CCOC(=O)CC(=O)CSc1nc(N)c(C#N)c(-c2ccc(F)cc2)c1C#N	i	i	i	i	i	13.8	13.2	13.1
O=C1N(Cc2ccccc2)c2ccccc2C12CCCc1sc(CCc3ccccc3)nc12 (stereo not given)	i	i	i	i	i	i	nt	nt
CN(C)c1ccc(NC(=S)c2ccccn2)cc1	i	i	i	i	i	i	nt	nt
C=CCN1C(=O)[C@@H](CC(=O)N2CCSCC2)[C@]2(C(=O)OCC)CCCCC/C=C/12	i	i	i	i	i	i	nt	nt
c1coc(-c2nc3nc4ccccc4nc3n2CC2CCCO2)c1 (stereo not given)	i	i	i	i	i	21.6	i	13.3
CN1C2=N[C@H](c3ccc(Br)cc3)CC(=O)N2/C(=C\c2ccccc2)[C@@H]1c1ccccc1	i	i	i	i	i	nt	nt	nt
SMILES	PLC-gamma1 inh	PLC-beta3 inh	ADAM17 inh	ADAM10 inh	HGIII-sPLA2 inh	KLK7 zymogen act	proKLK7 act conf	EDANS interfere
Cc1ccc(N2CC(=O)N(NC(=O)c3sc4nc(C)cc(C)c4c3N)CC2=O)cc1	i	i	i	i	i	86	23	21
Cc1cccc(-n2[nH]c3c4c(ccc3c2=O)C(=O)c2ccccc2C4=O)c1	i	i	i	i	i	i	nt	nt
CCN(CC)CCNC(=O)c1cc2cc3ccc(OC)cc3nc2o1	i	i	i	i	i	24	76	84
COc1ccc(-c2ccnc3ncnn23)cc1	i	i	i	i	i	33	27	35
O=C1OCCN1C(=O)[C@H]1[C@H](c2ccc(F)cc2)C(c2cccc(Cl)c2)=NN1c1ccccc1	i	i	i	i	i	i	nt	nt
O=C(Nc1ccc(F)cc1)OCc1cn(Cc2ccccc2F)nn1	i	i	i	i	i	i	nt	nt
COc1ccc(-c2coc3cc(OC(C)=O)ccc3c2=S)cc1	i	i	i	i	i	51	93	77
Nc1ccccc1-c1nc2ccccc2c(=O)o1	i	i	i	i	i	15	i	i
Cc1ccc(NC(=O)Cn2c(/C=C/c3ccccc3)nc3ccccc32)cc1C	i	i	i	i	i	29	49	43
Cc1ccc2nc(-c3ccc(SCC(=O)Nc4nnc(C)s4)nc3)[nH]c2c1	i	i	i	i	i	13.6	i	6.0
CCN1CCN(CCCNC(=O)c2cc3c(=O)oc4ccc(C)cc4c3s2)CC1	i	i	i	i	i	i	nt	nt
O=C1c2ccc(Oc3ccc([N+](=O)[O-])cc3)cc2C(=O)N1CCO	i	i	i	i	i	i	nt	nt
CCOC(=O)CC(=O)CSc1nc(-c2cccnc2)ccc1C#N	i	i	i	i	i	83.8	286.4	286.2
Cc1ccc(C(=O)NC(=S)NNC(=O)c2ccccc2[N+](=O)[O-])cc1	i	i	i	i	i	i	nt	nt
Cc1c(C)c2cc(Cl)c(O)c(CN3CCN(C)CC3)c2oc1=O	i	i	i	i	i	76	64	69
C#CCCN([C@@H](CC(C)C)C(=O)OC)S(=O)(=O)c1ccccc1Br	i	i	i	i	i	i	nt	nt
N=c1c(C(=O)NCc2ccc(F)cc2)cc2c(=O)n3ccccc3nc2n1CCCN1CCOCC1	i	i	i	i	i	i	nt	nt
O=c1[nH]c2ccc(Cl)cc2c(-c2ccccc2)c1N1CCN(CCO)CC1	i	i	i	i	i	29.4	i	i
